Rows were chosen to be rich in hits. Some 7% of all compounds tested hit in one or more screens of this group.
BAZ2B inh – blocks human BAZ2B; 360,000 compounds, 4.4% hits; AlphaScreen BAZ2B-H3K14Ac peptide displacement; Potency, µM (highest dose often 114 µM), inactives show at the highest dose activity change, negative = inhibition, most hits filed as inhibitors; AID 504333; Q9UIF8; further: potency means the concentration at half of the fitted maximal effect; on the % scale 0 is the no-effect control and ±100 the full control effect; nearly all actives have a fitted effect of over 60% in size
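Protein-peptide AlphaScreen: BAZ2B 50 nM, b-H3K14Ac 50 nM, 1x PBS pH 7.4 + 0.01% Tween-20. Preincubation 30 min RT; cpd 30 min RT (top 110 uM); beads 20 min RT, light-protected.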
PI5P4Ka inh – blocks human PI5P4K alpha kinase activity | P48426 | AID 652105 | 330,000 compounds, 1.2% hits | PI5P4Kalpha enzyme, ADP-Glo luminescence, 60 min; hits give low values | max response, %; active means max response of -50% or lower; inconclusive means between -30% and -50%; inactive means -30% or higher; further: value at the top dose of about 77 µM; on the % scale 0 is the no-effect control and ±100 the full control effect
Target sequence (P48426 whole entry, looked up): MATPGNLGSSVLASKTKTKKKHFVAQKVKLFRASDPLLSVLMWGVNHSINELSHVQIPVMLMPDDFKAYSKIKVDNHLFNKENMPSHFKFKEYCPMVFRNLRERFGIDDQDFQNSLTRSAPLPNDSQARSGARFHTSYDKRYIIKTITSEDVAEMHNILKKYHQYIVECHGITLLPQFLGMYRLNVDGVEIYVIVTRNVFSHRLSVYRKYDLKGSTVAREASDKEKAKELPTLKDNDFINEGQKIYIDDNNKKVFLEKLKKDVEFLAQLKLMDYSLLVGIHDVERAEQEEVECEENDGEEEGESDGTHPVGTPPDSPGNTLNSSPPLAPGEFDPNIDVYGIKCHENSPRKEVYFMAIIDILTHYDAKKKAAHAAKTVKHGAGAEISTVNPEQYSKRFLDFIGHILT
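ADP-Glo luminescence end-point read after a 60 min room-temperature kinase reaction of PI5P4Kalpha plus substrate, initiated with ATP at 5 microM final. Buffer: 0.038 M HEPES pH 7.4, EGTA, 0.1% CHAPS, 5% DMSO.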
HP1b chromo inh – HP1-beta chromodomain-methylated histone interaction inhibition; AlphaScreen HP1-beta / biotin-H3K9me3 peptide binding; Potency, µM (highest dose often 114 µM), without a hit: at the top dose activity change, negative = inhibition, usual class: inhibitors; 390,000 compounds, 0.56% hits; further: potency means the concentration at half of the fitted maximal effect; nearly all actives have a fitted effect of over 70% in size
Target sequence (P83916 whole entry, looked up): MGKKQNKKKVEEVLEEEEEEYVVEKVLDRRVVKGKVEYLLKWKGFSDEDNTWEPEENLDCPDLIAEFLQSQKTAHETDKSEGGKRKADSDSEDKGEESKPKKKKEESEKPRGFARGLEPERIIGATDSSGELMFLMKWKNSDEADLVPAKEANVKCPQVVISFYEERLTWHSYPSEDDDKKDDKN
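HP1-beta protein (50 nM final) preincubated 30 min at room temperature with biotinylated H3(1-18)K9me3 peptide (50 nM) in PBS pH 7.4, 0.01% Tween-20, then compound added for 30 min. AlphaScreen streptavidin donor/nickel chelate acceptor beads (10 ug/mL final), 30 min dark, luminescence read.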
PLK1 PBD inh – PLK1 (human) polo-box domain binding inhibition. Plk1 PBD binding of FITC phosphopeptide, fluorescence polarization. Potency, µM, for inactives: max response, negative = inhibition, usual class: inhibitors. P53350. AID 720504. 360,000 compounds, 2.8% hits; further: potency means the concentration at half of the fitted maximal effect; series mostly up to about 57 µM; on the % scale 0 is the no-effect control and ±100 the full control effect; nearly all actives have a fitted effect of over 65% in size
JMJD2A Tudor inh – JMJD2A Tudor domain (human) inhibition | Potency, µM (highest dose often 114 µM), for the others: at the top dose activity change, negative = inhibition, actives largely listed as inhibitors | AlphaScreen JMJD2A-Tudor / H3K4me3 peptide binding | AID 504339 | O75164 | 390,000 compounds, 4.4% hits; further: potency means the concentration at half of the fitted maximal effect; on the % scale 0 is the no-effect control and ±100 the full control effect; nearly all actives have a fitted effect of over 50% in size
GCN5L2 inh – inhibitors of human GCN5L2 histone acetyltransferase; Q92830; GCN5L2 HAT assay, ThioGlo1 CoA-SH fluorescence; Potency, µM (titrated, usually from 58.9 µM), inactives show top-dose activity change, negative = inhibition, most hits filed as inhibitors; 390,000 compounds, 0.21% hits; further: potency means the concentration at half of the fitted maximal effect; on the % scale 0 is the no-effect control and ±100 the full control effect
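Enzyme at 20nM final was mixed with library compounds for 15 min at room temperature. Peptide H3(1-25) at 75uM, acetyl-CoA at 70uM and ThioGlo1 at 50uM were then added. Plates were read immediately and after 20 min (Ex340nm/Em540nm).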
An asterisk follows results filed as active; ? = inconclusive; nt = no result given; [ ] = dose if it differs, or a comment. Unless noted, the call rests on the fitted dose curve; in most records, active means well fitted curve in the direction sought with a large enough effect; inconclusive means small, poorly fitted or top-dose-only effect, or another doubt; inactive means no such curve, though single readings can be large; an effect the other way counts as inactive or inconclusive.

SMILES | BAZ2B inh | PI5P4Ka inh | HP1b chromo inh | PLK1 PBD inh | JMJD2A Tudor inh | GCN5L2 inh
Cc1ccccc1N(C(=O)c1csnn1)C(C(=O)NC(C)(C)C)c1cccs1 (configuration not stated) | -27% | ? | ? | 8.4µM* | 10µM* | 0%
Cc1sc(NC(=O)COc2ccccc2)c(C#N)c1C | -21% | -10 | ? | 7.5µM* | -22% | ?
COc1cc(N)c(Cl)cc1C(=O)OCC(=O)Nc1ccc(N2CCOCC2)cc1 | nt | 3 | 28% | -20% | -12% | -2%
COc1cccc(-n2c(=S)sc3c(=O)n(-c4ccccc4OC)c(=S)[nH]c32)c1 | ? | -8 | -6% | ? | ? | -3%
CC(C)CCC(C(=O)O)C(C)CC(=O)NNC(=O)c1ccco1 (configuration not stated) | -5% | 3 | 31% | 5% | 2% | -15%
NC(=S)NNc1cc(Cl)cc(Cl)c1 | -36% | 0 | -19% | -30% | 35µM* | -5%
Cc1c(C(=O)Nc2ccc(C(=O)O)cc2)cnn1C | -7% | -4 | 27% | -2% | 3% | -10%
COc1ccc(OC)c(NC(=O)c2ccc3c(c2)c(C)c(C)n3Cc2ccc(F)cc2)c1 | 25µM* | nt | 15% | nt | ? | 16%
CCOC(=O)c1c(CSc2ccccc2)n(C)c2cc(Br)c(O)c(CN(C)C)c12 | ? | 2 | ? | -8% | ? | -15%
O=S(=O)(CCSc1ccccn1)c1nc2ccccc2s1 | 34% | nt | 122% | 6.7µM* | 26% | -4%
Cc1ccc(-c2n[nH]c(=S)c3ccccc23)cc1S(=O)(=O)NCC1CCCO1 (configuration not stated) | -33% | -3 | -36% | -18% | 18µM* | -11%
CCOC(=O)C1=C(C)N(c2ccccc2)C(=O)/C1=C\c1ccc(O)c(OC)c1 | ? | -19 | ? | ? | 5µM* | ?
O=C(CC(Nc1ccccc1)C(=O)O)c1ccccc1 (configuration not stated) | -31% | 1 | 38% | -12% | -15% | 0%
CN=C1C=CC(=C(c2ccc(N(C)C)cc2)c2ccc(N(C)C)cc2)C=C1 | nt | nt | nt | nt | nt | -23%
C=CCOc1ccc(C(c2c(O)nc(SC)[nH]c2=O)c2c(O)nc(SC)[nH]c2=O)cc1 | nt | -26 | 10% | 12µM* | -4% | nt
CC(C)=C1C(=O)NN(c2ccc(F)c(Cl)c2)C1=O | ? | nt | 1% | -14% | -29% | 0%
CCN(Cc1ccccc1)C(=O)C1CCN(S(=O)(=O)c2c(C)noc2/C=C/c2ccc(C)cc2)CC1 | -8% | nt | -5%[57 µM] | nt | -27% | 12%
COc1cccc(NC(=O)C2C3C=CC4(O3)C2C(=O)N(CCCN2CCCC(C)C2)C4C(=O)NC2CCCCC2C)c1 (configuration not stated) | -9% | -4 | 10% | 5% | -9% | -7%
N#Cc1c(-c2ccc(F)cc2)cc(-c2cccnc2)nc1N | 12% | -9 | 14% | -1% | -25% | -1%
O=C(NCCS(=O)(=O)N1CCN(c2ccccc2F)CC1)c1ccc(Br)cc1 | -4% | 6 | -5% | -22% | -17% | 7%
COc1[nH]c(/N=C/c2ccco2)c(C#N)c1C#N | nt | nt | 22µM* | nt | 32µM* | nt
OCCN(C=NC1=NN(c2cccc(C(F)(F)F)c2)CC1)CCO | -8% | 0 | -9% | -11% | ? | -12%
Oc1cccc(/C=N/NC(=S)NCCN2CCOCC2)c1O | 8.9µM* | 1 | 31% | -3% | 22µM* | -13%
Cc1ncsc1CCOC(=O)c1cccnc1 | 50µM* | nt | 16% | -1% | ? | -3%
O=C(Nc1nnc(-c2ccc3c(c2)CCCC3)o1)c1ccc(Cl)cc1Cl | -4% | -26 | 22% | 21µM* | ? | -23%
SMILES | BAZ2B inh | PI5P4Ka inh | HP1b chromo inh | PLK1 PBD inh | JMJD2A Tudor inh | GCN5L2 inh
CCN1CCN(CCOCCOc2ccccc2-c2ccccc2)CC1 | 20µM* | nt | nt | nt | nt | -3%
CN(Cc1ccccc1)C(=O)c1ccc(NC(=O)Cc2cccc(NC(=O)C3CCN(C(=O)C4CCC4)CC3)c2)cc1 | 1% | -5 | 20% | -10% | -12% | 3%
COCCCNC(=O)c1cc(OC)c(OC)c(OC)c1 | 7% | -10 | 0% | 30µM* | -11%[11.4 µM] | -1%
CCN1CCCc2cc(CN(CCN3CCOCC3)C(=S)Nc3cccc(Cl)c3)ccc21 | 7.1µM* | -4 | ? | -2% | 11µM* | -11%
COCCc1nn2c(=O)cc(COC(=O)c3ccco3)nc2s1 | -10% | nt | 8% | nt | -20% | 2%
Cc1cc2c(cc1S(=O)(=O)Nc1cccc(C#N)c1)OCC(=O)N2 | 4% | nt | 23%[57 µM] | nt | -10% | -3%
COc1cc(F)c(C2=CC(=O)C[C@H](c3ccc(Cl)cc3)C2)cc1F | 5% | 5 | 35% | -15% | -4% | -5%
Nc1nc(SCC(=O)N2N=C3/C(=C/c4ccco4)CCCC3C2c2ccco2)n[nH]1 (configuration not stated) | 50µM* | -52* | -8% | -9% | -33% | -11%
CCOC(=O)c1c(CSc2ccc(C)cc2)n(C)c2cc(Br)c(O)c(CN(C)C)c12 | 45µM* | 2 | ? | -1% | 32µM* | -5%
CCCn1c(/C=C/c2ccco2)nc2ccccc21 | 9% | -52* | 15% | -15% | -24% | 17%
CCOC(=O)c1c(C)[nH]c(N=Nc2ccc(OC)cc2)c1C | 40µM* | 16 | ? | -20% | 56µM* | -1%
c1ccc2c(c1)NCC1CCCN21 (configuration not stated) | 45µM* | -6 | ? | -24% | 50µM* | 2%
CCc1ccc(/C=N/NC(=O)Cc2cccn2C)cc1 | ? | -16 | -18% | -7% | -35% | -21%
Cc1nn(C)cc1/C=C1\SC(=S)NC1=O | 14% | -82* | 38% | -3% | -13% | -1%
COc1ccc([N+](=O)[O-])cc1NC(=O)CS(=O)(=O)c1ccc(C)cc1 | -13% | 0 | 36% | -18% | -15% | 0%
O=C(O)C(c1ccccc1)C1CCCCC1O (configuration not stated) | nt | -2 | 19%[57 µM] | -8% | -1% | nt
COc1ccc(C(CCN2CCCC2)c2c(O)cc(OC)cc2OC)cc1 (configuration not stated) | ? | -2 | -3% | 0% | -24% | -1%
O=C(CN1C(=O)c2ccccc2C1=O)NCc1ccc(F)cc1 | ? | -19 | 4% | 7.5µM* | ? | 0%
Nc1cccc2c(O)cccc12 | nt | -3 | -5% | -13% | -29% | nt
O=S(=O)(NCCSc1nc2ccccc2o1)c1ccccc1 | -17% | ? | -3% | 8.4µM* | -25%[11.4 µM] | 1%
COc1ccc(C(=S)N2CCN(c3cccc(Cl)c3)CC2)c(OC)c1 | ? | -5 | ? | 12µM* | ? | -3%

High-throughput results: PubChem BioAssay, National Center for Advancing Translational Sciences (NCATS)
